Screens: PubChem, National Center for Advancing Translational Sciences (NCATS)
In the library only some 4.7% were active in any assay of this set; here they are far more common.
ATXN viability: cell viability loss in ATXN counter-screen; Potency, µM (highest dose often 56.7 µM), usual class: cytotoxic; S2 cells (HEK-293 line with an ATXN2-luciferase reporter) viability, CellTiter-Fluor protease fluorescence, 24 h; 400,000 tested, 0.49% active; also: nearly all actives have a fitted effect of over 40% in size
ATXN2 expr inh: reduces ATXN2 reporter expression in HEK-293 cells; HEK-293 ATXN2-luciferase reporter, luminescence, 24 h; Potency, µM (top dose mostly 57 µM), most hits filed as inhibitors; 360,000 tested, 0.72% active; AID 1745845; also: nearly all actives have a fitted effect of over 55% in size
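ATXN2-luciferase reporter cells (luciferase flanked by upstream and downstream ATXN2 gene portions) were treated 24 h at 37 °C with compounds at up to 57 uM. SteadyGlo luminescence gave expression; GF-AFC fluorescence gave viability.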
TGFb SMAD3 inh: TGF-b pathway inhibition | 410,000 tested, 1.2% active | Potency, µM (doses to about 46.1 µM), actives largely listed as inhibitors | HepG2 CAGA-GFP TGF-b/SMAD3 reporter, GFP fluorescence, 18 h; TGF-beta stimulated, 500 pg/mL final; also: nearly all actives have a fitted effect of over 65% in size
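HEPG2 CAGA-GFP, 1000 cells/well; 2 h settle, 37 C; cpd via pin tool; TGF-b 500 pg/mL final; 18 h, 37 C; GFP imaging ex488/em500-530; %Activity normalised to -TGF-b and +DMSO controls; CRC fit, curve class.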
DRD3 agonist: activates the human D3 dopamine receptor; P35462; D3R DiscoveRx beta-arrestin cells, luminescence, 90 min; max activation, %; 410,000 tested, 0.58% active; AID 652048; in the data active = max activation above about 30%
Target sequence (P35462 whole entry, looked up): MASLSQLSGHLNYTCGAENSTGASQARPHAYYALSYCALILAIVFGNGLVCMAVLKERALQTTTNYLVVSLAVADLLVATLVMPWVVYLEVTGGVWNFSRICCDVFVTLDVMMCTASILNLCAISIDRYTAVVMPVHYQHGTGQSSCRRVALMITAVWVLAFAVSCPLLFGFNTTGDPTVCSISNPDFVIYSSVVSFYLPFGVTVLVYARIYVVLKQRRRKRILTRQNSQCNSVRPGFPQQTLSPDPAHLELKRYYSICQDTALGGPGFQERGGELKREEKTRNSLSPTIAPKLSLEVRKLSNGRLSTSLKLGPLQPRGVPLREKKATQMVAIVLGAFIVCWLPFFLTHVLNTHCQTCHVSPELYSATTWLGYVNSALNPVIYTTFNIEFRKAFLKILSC
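Agonist mode: compounds and dopamine controls were applied to plated cells for 90 min at 37 degrees C after an overnight attachment at 1500 cells/well. Luminescent read-out followed 30 - 60 minutes at room temperature with DiscoveRx detection reagent.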
HepG2 viability: counter-screen for TGF-b inhibitors: cytotoxicity in HepG2 cells; HepG2 CAGA-GFP viability, ATP luminescence, 18 h; Potency, µM (titrated, usually from 46.1 µM), most hits filed as cytotoxic; 410,000 tested, 0.76% active
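HepG2 CAGA-GFP cells (1000/well, DMEM with 1% FBS) received compound, then TGF-beta at 500 pg/mL final, and were incubated 18 hours at 37 degrees C. Viability was read by CellTiter-Glo luminescence. Media-only wells were set as complete cell-killing and DMSO as no toxicity.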
D3 antag: antagonists of human D3 dopamine receptor. P35462. AID 652054. 360,000 tested, 2.5% active. D3R cells, DiscoveRx beta-arrestin luminescence, antagonist mode; active compounds read low. max response, negative = inhibition, %; in the data active = max response below about -50%; inconclusive = no clear call, values can overlap the other calls
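Cells expressing the human receptor were seeded at 1500 cells/well, incubated overnight at 37 degrees C in 5% CO2, then exposed to library compounds with dopamine controls for 90 minutes at 37 degrees C before luminescent detection.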
Numbers stand for hits; n = inactive; u = inconclusive; x = no result shown; ! = not confirmed by another sample; [ ] = dose if it differs, or a comment. Unless noted, calls follow the shape of the dose curve; as a rule, active = well fitted curve in the direction sought with a large enough effect; inconclusive = small, poorly fitted or top-dose-only effect, or another doubt; inactive = no such curve, though single readings can be large; an effect the other way counts as inactive or inconclusive.

SMILES	ATXN viability	ATXN2 expr inh	TGFb SMAD3 inh	DRD3 agonist	HepG2 viability	D3 antag
COc1ccc(-c2c3c(=O)n(C)c(=O)n(C)c3c3n2-c2ccccc2NC3c2ccc(O)cc2O)cc1 (stereo unspecified)	u	u	u	n	n	x
CCSc1ncc(Cl)c(C(=O)Nc2sc(C(C)=O)c(C)c2C(=O)OC)n1	n	n	n	n	n	x
N=C(N)c1ccc(OCCCOc2ccc(C(=N)N)cc2)cc1	n	n	x	n	x	x
Cc1ccc(Nc2cc(C)c3ccc(O)cc3n2)cc1C	n	x	u	n	10µM	-57
Cc1ccc(S(=O)(=O)N2CCCC2C(=O)Nc2nc3c(s2)CCCC3)cc1 (stereo unspecified)	n	n	n	n	n	n
O=C(NCC(c1ccc(F)cc1)N1CCOCC1)c1c(F)cccc1F (stereo unspecified)	n	n	n	n	n	n
O=C(Cn1ccc2cc(S(=O)(=O)N3CCCCCC3)ccc21)NCc1ccccc1Cl	n	n	n	n	n	x
CC1CCCCN1C(=O)COC(=O)c1ccc(S(C)(=O)=O)c([N+](=O)[O-])c1 (stereo unspecified)	x	x	u	x	7.9µM	x
c1ccc2nc(-c3ccc(N4CCOCC4)cc3)ccc2c1	n	3.5µM	u	n	n	n
COc1ccc(C(CNC(=O)COc2cc(C)c(Cl)c(C)c2)N2CCCCC2)cc1 (stereo unspecified)	u	u	n	n	n	-92
Cc1nn(-c2ccccc2)c(OC(=O)c2ccccc2)c1S(=O)(=O)c1ccccc1	n	n	n	n	n	x
O=S(=O)(c1cccs1)N1CCN(C/C=C/c2ccccc2)CC1	n	n	n	n	n	u
Cc1ccc(S(=O)(=O)Nc2cccc(C(=O)N3CCN(c4ccccc4O)CC3)c2)cc1F	n	n	n	n	n	n
O=C(c1cc(-c2ccccn2)nc2c(Cl)cccc12)N1CCN(S(=O)(=O)c2ccccc2)CC1	n	n	n	n	n	n
O=C(c1ccco1)N1CCN(Cc2cccc3ccccc23)CC1	n	n	n	32	n	n
Cc1c(C(=O)NCC(C)C)sc2ncnc(NCC3CCCO3)c12 (stereo unspecified)	n	x	x	x	x	x
Cc1cccc(Cc2c(C)nc3nc(SCC(=O)NCc4ccc(F)cc4)nn3c2C)c1	n	n	n	n	n	x
CC(C)CC(=O)Nc1nc2ccc(S(C)(=O)=O)cc2s1	n	n	n	n	11µM	n
CCn1c(C(=O)NCc2ccccc2Br)cc2oc3ccccc3c21	n	n	n	42	13µM	x
CCN1CCN(Cc2ccc(NC(=O)Nc3ccccc3OC)cc2)CC1	n	n	n	n	n	-72
O=C(c1ccccc1)c1sc(N2CCCCCC2)nc1-c1ccccc1	n	n	u	n	n	n
CCSC1=NC2(CCCCC2)Nc2sc3c(c21)CCCC3	n	n	n	n	n	-61
COc1ccc(-n2c(Cc3cccn3C)nnc2SCC(=O)Nc2ccccc2C)cc1	n	n	n	n	n	n
Nc1c(Cl)ncnc1N/N=C/c1ccccn1	12.6µM	u	3.98µM	n	n	n
CCOc1cc(CNCCCN2CCOCC2)cc(Br)c1OCC(=O)Nc1cccc(C(F)(F)F)c1	x	22µM	u	n	18µM	n
SMILES	ATXN viability	ATXN2 expr inh	TGFb SMAD3 inh	DRD3 agonist	HepG2 viability	D3 antag
O=C(Nc1ccc(N2CCN(C(=O)c3ccco3)CC2)c(Cl)c1)c1cc2ccccc2o1	x	20µM	n	36	n	n
Cc1c(C(=O)N(CCO)C(C)C)cnn1-c1ncc2c(n1)-c1ccccc1CCC2	n	x	x	x	x	x
Cc1ccc(NC(=O)c2cccc(NC(=O)N3CCSc4ncccc43)c2)cc1Cl	x	x	n	n	n	x
Cc1ccc(-c2nn3c(-c4ccccc4C)nnc3c3ccccc23)cc1	x	x	n	n	n	x
CCCCNc1c(-c2cccc(-c3cc(C(C)=O)cs3)c2)nc2ccc(C)cn12	15.8µM	u	u	n	17.8µM	n
CC(C)C[C@H]1CN([C@@H](Cc2ccccc2)CN2CCC[C@@H]2CN2C(=O)C(=O)NC[C@@H]2Cc2ccccc2)C(=O)C(=O)N1CCc1ccccc1	25.1µM	u	u	n	n	-65.1
CC(C)CC1Nc2ncnc(N3CCOCC3)c2N(Cc2ccccc2)C1=O (stereo unspecified)	n	n	n	60.5!	n	n
C[n+]1c(/C=C/c2ccc(F)cc2)ccc2ccccc21	x	x	u	x	n	x
CCCc1cc(=O)n2[nH]c(-c3ccco3)nc2n1	n	n	n	43.1	n	n
CSc1ccc(CNCCCSc2ncccn2)cc1	n	n	n	n	n	u
O=C(N/N=C/c1cccs1)c1n[nH]c2c1CCCC2	n	15µM	n	n	n	n
O=C(CSc1ncc2c(n1)-c1cc(Cl)ccc1N(Cc1ccccc1)S2(=O)=O)NCc1ccccc1	n	n	n	n	n	x
Cc1ccc(CNC(=O)c2cc(S(=O)(=O)N3CCCCC3)cn2C)cc1	n	n	n	n	n	x
CNC(=S)NC1CC2CCCC(C1)N2Cc1ccc(C)cc1 (stereo unspecified)	n	x	n	n	n	-116
Cc1cccc(COC[C@H](CC(C)C)N2CCN(C(=O)c3ccc(C(F)(F)F)cc3)CCC2=O)c1	x	u	x	n	x	n
CCc1cc(C(=O)NNC(=O)CCN2CCN(c3ccccc3)CC2)sc1C	n	n	n	n	n	-63
O=C(Nc1cccc(F)c1)C1CCN(S(=O)(=O)c2ccc3[nH]c4c(c3c2)CCCCC4)CC1	x	x	n	n	n	x
CCSc1nnc(NC(=O)C(NC(=O)c2ccc(Cl)cc2)C(C)C)s1 (stereo unspecified)	n	n	n	n	n	-60.6
CO[C@H]1C[C@@H]2CC[C@@H](C)[C@@](O)(O2)C(=O)C(=O)N2CCCC[C@@H]2C(=O)O[C@H]([C@H](C)C[C@@H]2CC[C@H](OP(C)(C)=O)[C@H](OC)C2)CC(=O)[C@H](C)C=C(C)[C@@H](O)[C@@H](OC)C(=O)[C@H](C)C[C@H](C)C=CC=CC=C1C	x	n	x	x	x	x
CCOc1ccc(CNC(=O)C2CCN(c3nnc(C)c4c(C)n(-c5ccc(C)cc5)nc34)CC2)cc1	u	x	u	n	n	n
O=[N+]([O-])c1cc(Cl)ccc1Nc1nc(Nc2ccc(Cl)cc2[N+](=O)[O-])nc(N2CCOCC2)n1	x	x	n	x	n	x
Cc1cc(C(=O)NNC(=O)CCN2CCN(c3ccccc3)CC2)c2ccccc2n1	n	n	n	n	n	u
Cc1c(F)cc2c(=O)c(C(=O)O)cn3c2c1CCC3C (stereo unspecified)	n	n	x	x	x	x
COc1cccc(CSc2nc3ccncc3n2CC(=O)Nc2ccc(OC)c(OC)c2OC)c1	n	n	n	n	n	x
Cn1c(CNc2ccc(C(=N)N)cc2)nc2cc(C(=O)N(CCC(=O)O)c3ccccn3)ccc21	x	n	x	x	x	x
O=C(c1cnsn1)N1CCOc2ccc(CN3CCOCC3)cc2C1	n	x	x	x	x	x
O=C(NNC(=O)c1ccc(CNS(=O)(=O)c2ccc(F)c(Cl)c2)cc1)c1ccccc1	x	n	x	x	x	x
